Sampled rows, rich in hits. Any-hit rate of the full collection: about 4.3%.
esBAF inh = SWI/SNF esBAF complex inhibition; mouse ES cells, Bmi1-luciferase knock-in reporter, 24 h; 100% = twice the neutral-well signal; reporter increase, % at 12.5 µM; actives 2% (n = 350,000); in the data active means activation above about 40%; inconclusive means no clear call, values can overlap the other calls;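 further: 0% = median of the plate's neutral control wells and 100% = double that signal; a rise in the Bmi1 reporter signal indicates esBAF inhibition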
Wnt bcat act = Wnt/beta-catenin pathway activation; Wnt/beta-catenin reporter cell assay, activator, plate reader; activation, % at 9.35 µM; actives 1.2% (n = 300,000); in the data active means activation above about 30%, passing the limit was not always enough; inconclusive means no clear call, values can overlap the other calls;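 further: 0% = neutral control wells and 100% = positive control wells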
MITF act = increases MITF-driven TRPM1 promoter luciferase signal; SK-MEL-5 TRPM1-promoter luciferase, 24 h; % of positive control, neutral wells = 0; activation, % at 12.5 µM; actives 0.75% (n = 300,000);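 active means mean activation of at least 80% with every replicate also reaching 80%; inconclusive means mean reaches 80% but some replicate falls short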;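 further: 0% = neutral control wells and 100% = parthenolide positive control wells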
SMARCA2 activ = SMARCA2 function activation, primary screen; MG213 cells, MMTV-luciferase reporter, dexamethasone, overnight; actives 1% (n = 370,000); activation, % at 9.1 µM; AID 652017; in the data active means activation above about 7.8%;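 further: 0% = vehicle wells and 100% = reference activator wells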
HSF1 inh = HSF1 inhibition; NIH3T3-HGL HSE-luciferase, MG132-induced, luminescence 8 h; active compounds read low; activity change, negative = inhibition, % at 7.5 µM (by protocol); actives 0.77% (n = 300,000);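 active means more than half of replicate wells show activity change below -50%, luminescence cut by over half; inconclusive means some wells, but at most half, below -50%; inactive means no replicate well below -50%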;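 further: luciferase reports HSF-1 transcriptional activity via heat shock element; 0% = median of DMSO wells and -100% = zero luminescence signal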
HSF1 activator = increases HSF-1 driven luciferase reporter signal; NIH3T3-HGL HSF-1 luciferase reporter, MG132, 8 h; 100% = twice DMSO control signal; activation, % at 9 µM; actives 1.7% (n = 300,000);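 active means mean replicate activation of at least 50% with a set share of replicates each reaching 50%; inconclusive means only one of those two conditions met; inactive means mean below 50% and too few replicates reaching it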;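 further: 0% = median of the neutral control wells and 100% = twice that signal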
Active calls of the source: *; ? = inconclusive; / = not tested or not shown.

SMILES	esBAF inh	Wnt bcat act	MITF act	SMARCA2 activ	HSF1 inh	HSF1 activator
O=C(COC(=O)COc1ccc(Cl)cc1Cl)Nc1cccnc1Cl	/	-2	6	2	13	63*
Clc1ccc(-c2ccc(SCc3ccccn3)nn2)cc1	51*	36*	116*	0	47	81*
O=C(Nc1ccc2ccccc2n1)C1CCCCC1	20	48*	/	0	20	43
COCCNC(=O)C[C@@H]1C[C@H]2c3cc(NC(=O)Nc4ccccc4F)ccc3O[C@H]2[C@@H](CO)O1	3	/	/	/	/	/
COc1ccc(-c2csc(NC(=O)c3ccco3)n2)cc1	65*	18	83*	-5	19	34
CCCCN1C(=O)C(=O)NC[C@H]1Cc1cccc2ccccc12	/	1	/	-6	/	/
CCOC(=O)CNC(=O)CSc1nnc(C)c(=O)[nH]1	/	10	5	-4	-81*	-85
COCC(=O)N(C)C[C@@H]1Oc2cc(-c3ccc(F)cc3)ccc2S(=O)(=O)N([C@@H](C)CO)C[C@H]1C	0	/	/	/	/	/
CC1(C)CC(=O)C=C(c2cc3ccccc3s2)C1	19	10	35	4	2	-1
O=C(Nc1ccc2c(c1)OCCO2)c1cccs1	8	15	43	4	9	29
CC=Cc1ccc2n(c1=O)C[C@H]1[C@H](CO)[C@@H](C(=O)NCc3ccncc3)N(Cc3ccncc3)[C@@H]21 (mixture of isomers)	-3	/	/	/	/	/
C[C@H](CO)N1C[C@H](C)[C@H](CN(C)S(=O)(=O)c2cn(C)cn2)Oc2ccc(NC(=O)Nc3ccc4c(c3)OCO4)cc2C1=O	5	/	/	/	/	/
C[C@H](CO)N1C[C@H](C)[C@H](CN(C)S(=O)(=O)c2cn(C)cn2)Oc2c(NS(=O)(=O)c3ccccc3)cccc2C1=O	-6	/	/	/	/	/
CC(=O)c1sc(NC(=O)C(C)(C)C)nc1C	/	/	-1	1	-2	4
COc1ccc(NC(=O)Nc2ccc(N(C)C)cc2)cc1	19	65*	67	1	9	20
COc1ccc(N2C(=O)c3ccccc3NC2c2ccc(OC)c(Cn3cc([N+](=O)[O-])cn3)c2)cc1 (centres undefined)	/	?	68	5	-68*	-75
Cc1ccc(C(=O)NCc2ccc3c(c2)OCO3)c(Cl)c1	10	8	/	-4	/	/
Cc1cc(-c2ccccc2)n(-c2ccccc2)n1	51*	10	/	3	6	18
CNC[C@H]1Oc2c(cccc2N(C)C)C(=O)N([C@H](C)CO)C[C@H]1C	-7	/	/	/	/	/
Cc1ccc(S(=O)(=O)N(C)C[C@@H]2Oc3ccc(NC(=O)c4ccncc4)cc3CC(=O)N([C@@H](C)CO)C[C@@H]2C)cc1	0	/	/	/	/	/
CN1[C@H](C(=O)NCC2CCCCC2)[C@@H](CO)[C@@H]2Cn3c(cccc3=O)[C@@H]21	2	/	/	/	/	/
O=C(C[C@@H]1CC[C@@H]2[C@H](COC[C@H](O)CN2S(=O)(=O)c2ccccc2F)O1)NCc1ccccc1Cl	-2	/	/	/	/	/
CC(=O)NC[C@@H]1[C@@H](c2ccc(-c3cccc(F)c3)cc2)[C@@H](CO)N1C(C)=O	2	/	/	/	/	/
Cc1cc(C)n(-c2nc(-c3ccccc3)cs2)n1	/	/	46	3	18	36
O=C(Nc1ccc(N2CCCCC2)c(Cl)c1)c1cccnc1	49*	13	69	-1	9	24
SMILES	esBAF inh	Wnt bcat act	MITF act	SMARCA2 activ	HSF1 inh	HSF1 activator
COc1cccc(/C=C2\SC(=S)N(CCCC(=O)N3CCCCC3)C2=O)c1	-6	2	-18	-4	23	55*
CC1(C)CC(=O)C(CCC(=O)c2ccccc2)C(C)(C)N1 (centres undefined)	/	-8	-6	0	-86*	-89
Cc1ccccc1NC(=O)C1Cc2ccccc2CN1C(=O)c1ccco1 (centres undefined)	55*	10	30	7	7	-2
COC(=O)c1sccc1NC(=O)c1ccc(C)s1	12	34*	/	3	0	5
O=C(O)C[C@H]1C[C@@H]2c3cc(NC(=O)c4cccnc4)ccc3O[C@@H]2[C@H](CO)O1	-3	/	/	/	/	/
COc1ccc(Nc2nc(N)nc(CSc3nnc(N)s3)n2)cc1	10	/	/	6	11	37
CC1CCc2c(sc(NC(=O)C3=COCCO3)c2C(N)=O)C1 (centres undefined)	-2	-2	66	6	/	/
Cc1cc(C)n(Cc2ccc(Cl)cc2Cl)c(=O)c1S(=O)(=O)c1ccccc1	-6	1	-12	2	23	59*
COCC(=O)N(C[C@H]1N[C@H](CO)[C@H]1c1ccc(C2=CCCC2)cc1)C(C)C	5	/	/	/	/	/
CCOC(=O)CSC1=C(C#N)C(c2ccccc2C)C2=C(CCCC2=O)N1 (centres undefined)	5	/	12	-2	-85*	-89
COc1ccccc1-c1cc(C(=O)NC(C)C)no1	52*	16	39	7	35	54*
C[C@H]1CN([C@@H](C)CO)C(=O)c2cc(N(C)C)ccc2O[C@H]1CN(C)S(C)(=O)=O	-9	/	/	/	/	/
CC(C)CC(C(=O)Nc1cccc(O)c1)N1C(=O)c2ccccc2C1=O (centres undefined)	-8	0	1	-2	-59*	-67
COC(=O)C[C@H]1C[C@H]2c3cc(NC(=O)Nc4ccc(F)cc4)ccc3O[C@H]2[C@H](CO)O1	-2	/	/	/	/	/
CCNc1oc(-c2cccc3ccccc23)nc1C#N	60*	/	43	2	26	44
COC(=O)c1[nH]c2ccc(Cl)cc2c1NC(=O)Oc1ccccc1	58*	20	/	3	-3	8
COc1ccc(C2=NOC(C(=O)Nc3c(C)n(C)n(-c4ccccc4)c3=O)C2)cc1 (centres undefined)	-1	-2	10	-1	-3	19
O=C(NCCc1cnn(-c2ccccc2)c1)c1cc(COc2c(F)cccc2F)on1	/	38*	46	0	14	35
Cc1csc(NC(=O)c2ccc(Br)s2)n1	57*	23	22	1	9	19
COc1ccccc1NC(=O)c1ccc(Br)o1	7	0	-14	-2	-11	-29
C[C@@H]1CN([C@H](C)CO)C(=O)CCCn2nncc2CO[C@@H]1CN(C)Cc1ccc(O)cc1	-9	/	/	/	/	/
O=C1CC(c2ccc(Cl)cc2)n2nc(NS(=O)(=O)c3ccc(F)cc3)nc2N1 (centres undefined)	-5	/	2	0	15	64*
C/C=C/c1cnc2c(c1)C(=O)N([C@@H](C)CO)C[C@H](C)[C@H](CN(C)C(=O)Nc1ccc(OC)cc1)O2	-1	/	/	/	/	/

From PubChem
